Among the data in PubChem BioAssay (NCATS) are Potency values, retold here.

Where “and” joins values, the source holds several entries; their conditions need not be identical. Equal entries are not always repeated. Inconclusive results are not listed. Calls of active or inactive are those of the source. Unless noted, calls follow the shape of the dose curve; as a rule, active = well fitted curve in the direction sought with a large enough effect; inconclusive = small, poorly fitted or top-dose-only effect, or another doubt; inactive = no such curve, though single readings can be large; an effect the other way counts as inactive or inconclusive.

The target of assay [1] is Cytochrome P450 2C9 (Homo sapiens) (UniProt P11712). Put plainly: Cytochrome P450 family 2 subfamily C member 9 (CYP2C9) small molecule antagonists: luciferase biochemical (cell-free) qHTS assay (AID 1645842; active = well fitted curve in the direction sought with a large enough effect in the repeat runs; an effect the other way counts as inactive or inconclusive; also: nearly all actives have a fitted effect of over 55% in size). The method in brief: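 Luminescence, after 20 min with luciferin detection reagent, reflected CYP2C9 turnover during a 1 h NADPH-driven reaction at 37C. Enzyme-substrate mix contained 0.4% bovine serum albumin and was preincubated with compound 10 min at room temperature.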

A short description of assay [2]: Primary qHTS for inhibitors of nuclear receptor binding SET domain protein 2 (NSD2) in an isogenic RCH-ACV NSD2 p.E1099K mutant (9B) (AID 1645876). Also: nearly all actives have a fitted effect of over 70% in size.
Assay [3] in a line: Primary qHTS for inhibitors of nuclear receptor binding SET domain protein 2 (NSD2) in an RCH-ACV wild type WT cells (2C) (AID 1645877). Also: nearly all actives have a fitted effect of over 70% in size.
Potency is read from the fitted curve at half-maximal effect.

Sequence of Cytochrome P450 2C9 (Homo sapiens) (P11712 whole entry, looked up): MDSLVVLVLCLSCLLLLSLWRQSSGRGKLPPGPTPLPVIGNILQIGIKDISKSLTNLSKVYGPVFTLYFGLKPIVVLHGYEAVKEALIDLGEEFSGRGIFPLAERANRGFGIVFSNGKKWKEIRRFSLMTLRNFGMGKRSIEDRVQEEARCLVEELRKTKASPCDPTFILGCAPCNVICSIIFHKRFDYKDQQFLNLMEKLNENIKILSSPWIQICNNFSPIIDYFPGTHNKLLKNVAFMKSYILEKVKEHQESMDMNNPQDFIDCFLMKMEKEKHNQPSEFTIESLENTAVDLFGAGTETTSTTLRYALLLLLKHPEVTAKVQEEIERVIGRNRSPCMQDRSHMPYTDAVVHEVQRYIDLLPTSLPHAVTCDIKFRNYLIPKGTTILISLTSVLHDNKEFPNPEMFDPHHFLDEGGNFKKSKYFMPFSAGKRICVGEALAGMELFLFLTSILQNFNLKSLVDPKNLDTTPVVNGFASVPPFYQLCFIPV

As to `Cc1ccc(C2(C(=O)N3CCC(n4nc(-c5ccccc5)oc4=O)CC3)CC2)cc1`, in assay [1], the Potency was 0.756 µM (active). Also, the Potency result in assay [2] and in assay [3] was “inactive” throughout.
Turning to `O=C(c1ccccn1)N(Cc1cccs1)C1(C(=O)NC2CCCCC2)CCCCC1`, the Potency in assay [1] was 9.52 µM (active). For the same molecule, the Potency entry in assay [2] and in assay [3] was “inactive” each time.
Turning to `COc1ccc(C2(CNC(=O)c3ccc(NC(=O)c4ccco4)cc3)CCOCC2)cc1`, the Potency entry in assay [1], in assay [2] and in assay [3] was “inactive” each time.
For the molecule `CN(C)Cc1ccc(-c2cnn3c(-c4cccc(NC(=O)c5cccc(C(F)(F)F)c5)c4)ccnc23)cc1`, the Potency in assay [1] is 7.56 µM (active); in assay [2], 3.65 µM (active); in assay [3], 4.09 µM (active).
The matching figures for `O=C(CCl)Nc1cccc(NC2=NS(=O)(=O)c3ccccc32)c1`: 15.1 µM (active), 9.34 µM (active) and 6.61 µM (active).
The matching figures for `Oc1ccc(-c2cnc3ccc(NCc4ccco4)nn23)cc1`: 0.756 µM (active), 1.83 µM (active) and 1.83 µM (active).
The matching figures for `Cn1ncnc1[C@@H]1c2n[nH]c(=O)c3cc(F)cc(c23)N[C@H]1c1ccc(F)cc1`: “inactive”, 20.5 µM (active) and 9.16 µM (active).
For the molecule `COc1c(C)cnc(Cn2cc(C#CCC(C)(C)O)c3c(Cl)nc(N)nc32)c1C`, the Potency was 2.39 µM (active) in assay [1], 0.129 µM (active) in assay [2] and 0.145 µM (active) in assay [3].
As for `Cc1[nH]c(/C=C2\C(=O)Nc3ccc(F)cc32)c(C)c1C(=O)NCCN1CCCC1`, the Potency entry in assay [1] is “inactive”. Besides, the Potency in assay [2] is 16.3 µM (active) and 7.23 µM (active); in assay [3] it was 11.5 µM (active) and 7.23 µM (active).
For the molecule `N#Cc1ccc(COC[C@H]2O[C@@H](n3c(NCc4ccc(Cl)c(Cl)c4)nc4c(N)ncnc43)[C@H](O)[C@@H]2O)cc1`, the values for the Potency in assay [1], in assay [2] and in assay [3] were 10.7 µM (active), 14.8 µM (active) and 9.34 µM (active), respectively.
The matching figures for `Clc1ccc(Nc2nc3ccccc3c3nc(C4CCCCC4)[nH]c23)cc1Cl`: 6.01 µM (active), 16.3 µM (active) and 16.3 µM (active).
With `O=c1[nH]c([C@@H]2CCCN2)nc2c1oc1ccc(Cl)cc12`, the Potency result in assay [1] is “inactive”. The Potency in assay [2] is 9.16 µM (active); in assay [3], 4.59 µM (active) and 10.5 µM (active).
